In all, about 2,400 compounds went through this assay and about 1,900 (79%) were called active.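 How the source made its calls: active means inhibition above the mean of all tested compounds plus 3 SD (cut at about 3% in these data); inactive means the rest.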 The set was probably picked from earlier hits. These entries were drawn from the full list.

This assay is described as follows: StAR reporter signal changes without DAX1, counter-screen for DAX1 inhibitor project, cell-based, luminescence, AF-2 mutant SF-1, transactivation (AID 652136).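 Further: 0% = DAX-1 transfected cells with DMSO and 100% = cells without DAX-1 with DMSO.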 Conditions: HEK293 StAR-luciferase, SF-1 AF2 mutant, at 6.8 µM, active compounds read high. Background: The purpose of a counterscreen is to sort out artefacts and off-target activity.
For `Brc1ccc2nc(N3CCCC3)sc2c1`, the inhibition (usually the relative decrease from the control value, in per cent) is 4.08% (active).

With `COc1ccc(-c2csc(-c3cccs3)n2)cc1OC`, the inhibition was 5.61% (active).

`Cc1sc(NC(=O)c2ccc3ncsc3c2)c(C(N)=O)c1C`: the inhibition is 5.5% (active).

On to `O=C(c1cnn(-c2ccc(Cl)cc2)c1)c1ccccc1O`, for which the inhibition is 7.41% (active).

Consider `Cc1ccnc(NC(=O)CNC(=O)c2ccccc2)c1`, for which the inhibition is 2.35% (inactive).

`C=CCn1c(SCC(=O)Nc2ccc(NC(C)=O)cc2)nc2sc(C)c(C)c2c1=O`: the inhibition was -2.48% (inactive).

On to `O=C(NCC1CCCO1)c1cc2c(s1)CCCC2` (configuration not stated), for which the inhibition was 4.63% (active).

For `O=C(NC(=S)Nc1ccc(Cl)cc1Cl)C1CC1`, the inhibition is 3.76% (active).

In the case of `CC(C)(O)C#Cc1ccc(CNC[C@H]2O[C@@H](n3cnc4c(=O)[nH]c(N)nc43)[C@H](O)[C@@H]2O)s1`, the inhibition was -0.84% (inactive).

On to `CC(C)Cc1cc(C(=O)NCCc2ccccc2)no1`, for which the inhibition is 4.55% (active).

As for `Cc1ccccc1OCC(=O)Nc1ccc2c(c1)ncn2C`, the inhibition is 5.06% (active).

For `CNCC(O)c1ccc(O)c(O)c1` (configuration not stated), the inhibition was -2.85% (inactive).

Turning to `Cc1cc(N)n2nc(-c3ccc(C(C)(C)C)cc3)cc2n1`, the inhibition is 8.64% (active).

In the case of `Cc1ccc(-c2nc3ccc(Br)cn3c2Cc2ccccc2C(F)(F)F)cc1`, the inhibition was 3.81% (active).

Consider `O=c1c2c(nc3n1CCCCC3)sc1c(O)cccc12`, for which the inhibition is 7.48% (active).

For `O=C(Nc1ncccc1O)c1ccc(C(=O)c2ccccc2)cc1`, the inhibition is 35.8% (active).

With `Fc1ccc2cnc(-c3ccccc3)cc2c1`, the inhibition is 5.1% (active).

As for `COc1cc(/C=N/O)ccc1OCc1ccc([N+](=O)[O-])cc1`, the inhibition is 6.8% (active).

On to `CC(=O)Nc1cccc(C(=O)OCC(=O)c2ccc3c(c2)OCO3)c1`, for which the inhibition is 5.14% (active).

Regarding `COc1cc(OC)c(C(=O)NNC(=O)c2ccc(NS(=O)(=O)c3cccs3)cc2)cc1OC`, the inhibition was -0.43% (inactive).

For `O=C(Nc1ccn(Cc2ccccc2)n1)c1n[nH]c([N+](=O)[O-])c1Cl`, the inhibition was 3.58% (active).

On to `OC(c1ccccc1)c1nc(-c2cnc3ccccc3c2)cs1` (configuration not stated), for which the inhibition is 6.87% (active).

Turning to `C/C(=N\NC(=O)c1ccccc1F)c1ccccn1`, the inhibition is -9.06% (inactive).

On to `O=C(CSc1cccc[n+]1[O-])c1ccc(-c2ccccc2)cc1`, for which the inhibition is 1.01% (inactive).

On to `Cc1cc(C(=O)NCCc2ccc(Cl)cc2)c(C)o1`, for which the inhibition was 2.83% (inactive).

Take `O=C(NCC1(N2CCCCC2)CCCCC1)c1ccc(NS(=O)(=O)c2ccc(F)cc2)cc1`: the inhibition was 6.24% (active).

As for `NS(=O)(=O)c1ccc2nc(NC(=O)C3=COCCO3)sc2c1`, the inhibition is 5.19% (active).

As for `COC(=O)c1sc(NC(=O)c2ccc(OC)cc2OC)nc1C`, the inhibition was 3.15% (active).

Take `Cc1ccnc(NC(=O)CCNS(=O)(=O)c2ccc(C)c(C)c2)c1`: the inhibition was 9.35% (active).

Regarding `Cn1ccnc1SCC(=O)Nc1ccc2c(c1)OCCO2`, the inhibition was 5.39% (active).

Consider `O=C(NCCc1ccc(F)cc1)c1ccc2nccnc2c1`, for which the inhibition is 8.87% (active).

As for `COc1ccc(-c2cn3ccsc3n2)cc1`, the inhibition was 6.15% (active).

With `Cc1ccccc1Nc1nc(N)nc(CSc2ccccc2)n1`, the inhibition is 9.51% (active).

For `Cc1c(C(=O)Nc2ccccn2)oc2ccc(Br)cc12`, the inhibition is 8.11% (active).

On to `CCc1ccc2oc(-c3ccc(N)cc3)nc2c1`, for which the inhibition is 4.11% (active).

Consider `Nc1ccc2nn(-c3ccc(Cl)cc3)nc2c1`, for which the inhibition was 10.2% (active).

For the compound `CC1CCCN(c2ccc(C(=O)NCCc3ccccc3)cn2)C1` (configuration not stated), the inhibition is 3.59% (active).

Turning to `CCC(=O)Nc1ccc(-c2ccc(N3CCCCC3)nn2)cc1`, the inhibition was 2.89% (active).

For `Cc1cccc(NC(=O)/C=C/c2ccc3c(c2)OCO3)n1`, the inhibition is 6.21% (active).

As for `Cc1nc(NC(=O)c2ccc3c(c2)OCCO3)ccc1Br`, the inhibition is 7.07% (active).

In the case of `COc1cc(C2c3cc4c(cc3C(O)C3COC(=O)C23)OCO4)cc(OC)c1OC` (configuration not stated), the inhibition was -5.65% (inactive).

`CN(C(=O)c1cc2c(=O)n3ccccc3nc2s1)C1CCCCC1`: the inhibition is 3.77% (active).

As for `COc1ccc(C(=O)NCC[N+](C)(C)C)cc1`, the inhibition is 1.97% (inactive).

`COc1ccc(/C=C/C(=O)Nc2ccc(C34CC5CC(CC(O)(C5)C3)C4)cc2)cc1OC`: the inhibition is -4.01% (inactive).

Regarding `CCCOc1ccc(C(=O)NCCc2ccccc2)cc1`, the inhibition was 4.75% (active).

Consider `Cc1cc(OCc2cc(C(=O)NCc3cc(C(C)C)no3)no2)cc(C)c1Cl`, for which the inhibition was 3.41% (active).

In the case of `c1ccc(Cc2c(-c3ccco3)nc3c4ccccc4ccn23)cc1`, the inhibition was 8.27% (active).

As for `c1ccc2[nH]c(-c3nc4ccccc4[nH]3)nc2c1`, the inhibition was 8.74% (active).

Take `Cc1csc(SCC(=O)Nc2sccc2C#N)n1`: the inhibition is 10.8% (active).

Regarding `CC(Oc1ccccc1[N+](=O)[O-])C(=O)N/N=C/c1ccoc1` (configuration not stated), the inhibition is -0.59% (inactive).

As to `COc1ccc(OCc2cc(C(=O)N3CCCC3)no2)c2ccccc12`, the inhibition is 6.26% (active).

As for `O=C(Nc1ccc2ccccc2c1[N+](=O)[O-])c1ccccc1`, the inhibition is 6.14% (active).

With `O=C1C(C=NCC2CCCO2)=C(O)c2ccccc21` (configuration not stated), the inhibition is 4.34% (active).

As for `CN1CCN(C(=O)c2ccc(-c3ccc(Br)cc3)o2)CC1`, the inhibition was 4.28% (active).

As for `COC(=O)Nc1nc2ccc(C(=O)C3CC3)cc2[nH]1`, the inhibition is -5.19% (inactive).

Turning to `Cc1ccc(N/C=C/C(=O)c2ccccc2)cc1C`, the inhibition is 4.16% (active).

For `O=C(Nc1ccc2c(c1)CCC2)c1ccc(Br)s1`, the inhibition was 5.35% (active).

The record behind these values is PubChem BioAssay AID652136 (The Scripps Research Institute Molecular Screening Center, 2013).
